An excerpt weighted towards active compounds, which were near 0.82% of everything screened.
PrPC surface inh: inhibitors of human cell surface prion protein PrPC, primary screen, cell-based, TR-FRET; Major prion protein (Homo sapiens), P04156; TR-FRET read-out; inhibition, % at 13.8 µM; 0.43% of 370,000 active; AID 720596, 2013; in the data active means inhibition above about 24%; further: 0% = median of the test wells and 100% = reference compound wells
TcdB GH inh: TcdB glycohydrolase inhibitors, primary screen, biochemical, single point, plate reader; TcdB glycohydrolase enzymatic assay; inhibition, % at 9.99 µM; 0.24% of 350,000 active; in the data active means inhibition above about 10%
VHR inh abs: VHR1 phosphatase inhibitors, primary screen, biochemical, absorbance, uHTS; Dual specificity protein phosphatase 3 (Homo sapiens), P51452; recombinant VHR phosphatase, pNPP absorbance; inhibition, % at 13.3 µM; 0.52% of 290,000 active; AID 1654, 2009; in the data active means inhibition above about 50%
* = called active by the depositor; / = no result given.

SMILES	PrPC surface inh	TcdB GH inh	VHR inh abs
CCS(=O)(=O)Nc1ccc2c(c1)C(=O)N(C)C[C@H](OC)[C@H](C)CN(C)[C@H](C)CO2	/	-1	/
CCOc1ccc2[nH]cc(C(=O)NCCCN3CCOCC3)c(=O)c2c1	-4	1	39
Cc1cc(=O)[nH]c(N/N=C/c2c[nH]c3ccccc23)n1	1	4	6
O=C1/C(=C/c2ccc([N+](=O)[O-])cc2)Oc2cc(O)ccc21	-1	2	57*
COc1ccc(S(=O)(=O)N(C)CC(=O)N2CCCCC2)cc1Cl	4	1	-8
Cc1nn(-c2ccccc2)c2nc(=O)n(-c3ccccc3)cc12	-2	/	56*
CCCNC(=O)C[C@H]1CC[C@H]2[C@H](COc3ccc(NC(=O)NCC)cc3C(=O)N2C)O1	/	0	/
CN1c2ccc(-c3ccccc3)cc2[C@@H]2[C@@H](CCN2C(=O)CN2CCOCC2)[C@@H]1CO	/	12*	/
CCC(C)C(=O)Nc1nc(C)c(-c2csc(Nc3cc(OC)ccc3OC)n2)s1 (configuration not stated)	5	1	51*
COc1ccc(Cc2nnc(NC(=O)c3ccc(OC)c(OC)c3)s2)cc1	-1	0	11
CCCNC(=O)[C@@H]1[C@@H](CO)[C@@H]2Cn3c(ccc(-c4ccccc4OC)c3=O)[C@@H]2N1C(=O)CC	/	0	/
C[C@H]1CN([C@@H](C)CO)C(=O)c2cccc(NS(C)(=O)=O)c2O[C@H]1CN(C)S(=O)(=O)c1ccccc1	/	-9	/
CCn1c(=O)n(CC)c2cc(N3CCCC3)c(NC(=O)c3ccc(C)cc3)cc21	9	-4	56*
CC(C)C(=O)c1cc2c(cc1NC(=O)c1cccs1)OCCO2	1	/	53*
CCCN1CCN(C(=O)C2CCN(c3nnc(C)c4c(C)n(-c5ccc(C)cc5)nc34)CC2)CC1	13	-2	10
CCCC(=O)Nc1sc2c(c1C(=O)Nc1ccccn1)CCCC2	3	12*	16
O=Cc1ccc2ccc3cccnc3c2n1	6	1	57*
COc1ccc(-n2ncc3c2CC(C)(C)CC3NC(=O)CCN2CCCCC2=O)cc1 (configuration not stated)	1	2	2
Cc1noc(C)c1S(=O)(=O)Nc1ccc2c(c1)C(=O)N([C@@H](C)CO)C[C@H](C)[C@@H](CN(C)Cc1ccc(C(=O)O)cc1)O2	/	0	/
CNC(=O)C[C@H]1CC[C@@H]2[C@H](COc3ccc(NC(=O)Nc4cccc(Cl)c4)cc3C(=O)N2C)O1	/	3	/
O=C(N[C@H]1CC[C@H](CCNS(=O)(=O)c2ccc(F)cc2)O[C@H]1CO)c1cnccn1	/	-1	/
O=Cc1ccc2cccnc2n1	-1	-2	-12
O=C(O)c1ccc(NC(=O)c2cccc(S(=O)(=O)Nc3ccc(C(=O)O)cc3)c2)cc1	-8	2	-47
CN1c2ccc(-c3ccccc3)cc2[C@H]2[C@H](CCN2C(=O)NC2CCCCC2)[C@@H]1CO	/	1	/
CCCC(=O)Nc1ccc2c(c1)OC[C@H](C)N(C(=O)c1ccncc1)C[C@@H](C)[C@H](OC)CN(C)C2=O	/	0	/
SMILES	PrPC surface inh	TcdB GH inh	VHR inh abs
CC(C)NC(=O)N1CC[C@@H]2[C@H]1c1cc(-c3ccccc3)ccc1N(C)[C@H]2CO	/	15*	/
CCOC(=O)c1sc(N2N=C(C)C(N=Nc3cccc(C)c3)C2=O)nc1C (configuration not stated)	10	0	55*
Cc1cc(C)c2c(c1)-c1cc(C)nn1C(c1ccc3c(c1)OCO3)N2 (configuration not stated)	-2	/	56*
Cc1noc(C)c1S(=O)(=O)N(C)C[C@@H]1OCCCC[C@@H](C)Oc2ccc(NS(C)(=O)=O)cc2C(=O)N([C@@H](C)CO)C[C@@H]1C	/	-3	/
C[C@H]1CCCCO[C@H](CN(C)C(=O)C2CCCCC2)[C@@H](C)CN([C@@H](C)CO)C(=O)c2cc(NC(=O)Nc3ccc(C(F)(F)F)cc3)ccc2O1	/	1	/
CCNC(=O)C[C@H]1CC[C@@H]2[C@@H](COc3ccc(NC(=O)Nc4ccc(F)cc4)cc3C(=O)N2C)O1	/	2	/
Cn1cnc(S(=O)(=O)N2CC[C@@H]3[C@@H](CO)Nc4ccc(-c5ccccc5)cc4[C@@H]32)c1	/	5	/
Cc1ccc(S(=O)(=O)N(C)C[C@@H]2Oc3ccc(NC(=O)C4CCCCC4)cc3CC(=O)N([C@@H](C)CO)C[C@@H]2C)cc1	/	0	/
CN(C)C(=O)c1ccc(-c2ccccc2[C@H]2[C@@H](C#N)N(C(=O)C3CC3)[C@@H]2CO)cc1	/	-1	/
CCn1c(O)c(N=NC(=O)CNC(=O)/C=C/c2ccco2)c2ccccc21	-32	-1	-20
CCCSc1nc2c(cnn2-c2ccccc2)c(=O)n1N	-4	2	1
O=C(C1CCCC1)N1CC(=O)N2[C@@H](CO)[C@H](c3ccc(-c4ccccc4F)cc3)[C@@H]2C1	/	-1	/
C[C@H](CO)N1C[C@H](C)[C@H](CN(C)C)Oc2ccc(NS(=O)(=O)c3cccs3)cc2CC1=O	/	-1	/
CCOC(=O)c1cc([N+](=O)[O-])sc1N	-25	29*	29
COc1cc(/C=N/n2c(-c3cc(C)[nH]n3)n[nH]c2=S)ccc1O	1	19*	29
CNc1nc(-c2ccccn2)nnc1-c1ccccc1	8	/	33
C[C@@H]1CN([C@@H](C)CO)C(=O)Cc2cc(NC(=O)CCCN(C)C)ccc2O[C@@H]1CN(C)CC1CCCCC1	/	0	/
CCOC(=O)c1sc2nc(N3CCOCC3)c3c(c2c1N)CCC3	6	/	15
COc1ccc(-c2ccnc3[nH]n(-c4ccccc4)c(=O)c23)cc1	1	0	94
COCC(=O)N1[C@H](CO)[C@H]2c3ccccc3N(C(=O)c3ccccc3)C[C@H]21	/	0	/
COc1ccc(C(=O)Nc2ccc3c(c2)nc(CN2CCN(C(C)=O)CC2)n3C)cc1	-4	/	19
Cc1cc(NC(=O)CSc2ccccn2)cc(NC(=O)CSc2ccccn2)c1	9	-8	54*
Cc1[nH]c2ccccc2c1/C=N/NC(=O)c1ccc(N)cc1	-4	1	58*
Cc1ccc(F)cc1CNC(=O)c1cc(COc2ccc3ncccc3c2)on1	14	0	17
COc1ccc(-c2csc3nc(-c4ccc(C)cc4)oc(=O)c23)cc1OC	5	4	92*
SMILES	PrPC surface inh	TcdB GH inh	VHR inh abs
CCCOc1ccc2oc(=O)c3c(c2c1)CCCN3C(=O)CN1CCN(c2ncccn2)CC1	5	/	56*
Cc1ccc(C)c2c1cc(C)c1nnc(SCC(=O)N3CCCc4ccccc43)n12	-7	/	60*
C[C@H]1CN([C@@H](C)CO)C(=O)Cc2cc(NC(=O)Cc3cn(C)c4ccccc34)ccc2O[C@H]1CN(C)C	/	-1	/
CN(C)S(=O)(=O)c1ccc(N2CCCC2)c(C(=O)Nc2nc3c(ccc4ccccc43)s2)c1	-3	/	2
CC(=O)Oc1ccc(/C=N/NS(=O)(=O)c2ccc(C)cc2)c(OC(C)=O)c1	4	-1	54*
O=C(C[C@@H]1C[C@H]2c3cc(NC(=O)C4CCC4)ccc3O[C@H]2[C@H](CO)O1)NCc1ccc(-c2ccccc2)cc1	/	-2	/
Cn1c(SCC(=O)Nc2ccc3nc(SCC(=O)N4CCCC4)sc3c2)nnc1-c1ccc(N)cc1	/	/	52*
O=C(CCCc1c[nH]c2ccccc12)NCC1COc2ccccc2O1 (configuration not stated)	2	-1	52*

Compound activity as filed in PubChem.
